Experimental data from the supplement of paper PMC10849652.
Of roughly 7,900 targets only a part is listed; those with a hit were picked by preference. About 0.6% of all pairs of compound and target were hits. Values without a mark were called inactive.

Legend:
Test in all cases: log2 fold change, soluble protein after heating vs DMSO (PISA); higher = thermal stabilisation; K562 cells, 10 uM, 30 min; active = over 0.2 and 3.5 SD of the protein, either way, in both replicates (recomputed)
[1] = compound: C#Cc1cccc(Nc2ncnc3cc(OCCOC)c(OCCOC)cc23)c1 [erlotinib]
In short: (§1)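 Values are thermal stability changes relative to control samples and are taken from duplicates. They are stated as log2 fold changes. Before quantification by TMTpro 16plex LC-MS/MS with equalised channel sums, K562 cells at 2×10^6 cells/mL were treated with 10 μM compound for 30 min, heated in aliquots for 3 min across 48°C-58°C, pooled, extracted in PBS with 0.5% NP-40 at 4°C, and centrifuged at 21,000xg for 90 min to give the soluble supernatant.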

[2] = compound: C/C(=N\NC(=O)C1=CC(=CC=C1)S(=O)(=O)N2CCOCC2)/C3=C(C=CC(=C3)Cl)O
In short: as §1

[3] = compound: C1=CC(=C(C=C1Cl)C2=NC3=NC=CN=C3C(=N2)NC4=CC=NC=C4)F
In short: as §1

[4] = compound: C1=CC(=CC=C1C2=NC3=C(N2)C=C(C=C3)C(=O)N)OC4=CC=C(C=C4)Cl
In short: as §1

[5] = compound: C1=CC2=C(C=CC(=C2)/C=C\3/C(=O)NC(=NCC4=CC=CS4)S3)N=C1
In short: as §1

[6] = compound: C1=CC2=NC=CN=C2C=C1/C=C/3\C(=O)NC(=O)S3
In short: as §1

[7] = compound: C1=CC=C(C=C1)C2=NC(=C(N2)C3=CC=NC=C3)C4=CC(=C(C=C4)Cl)O
In short: as §1

[8] = compound: C1=CC=C2C(=C1)C3=NNC4=CC=CC(=C43)C2=O
In short: as §1

[9] = compound: C1CCN(C1)C(=O)NC2=CC=CC(=C2)NC3=NC=C(C(=N3)NCCC4=CN=CN4)Br
In short: as §1

[10] = compound: C1CN(CCC1(CC2=CC=C(C=C2)Cl)N)C3=NC=NC4=C3C=CN4
In short: as §1

Sequence of UniProt Q969N2 (Q969N2 whole entry, looked up): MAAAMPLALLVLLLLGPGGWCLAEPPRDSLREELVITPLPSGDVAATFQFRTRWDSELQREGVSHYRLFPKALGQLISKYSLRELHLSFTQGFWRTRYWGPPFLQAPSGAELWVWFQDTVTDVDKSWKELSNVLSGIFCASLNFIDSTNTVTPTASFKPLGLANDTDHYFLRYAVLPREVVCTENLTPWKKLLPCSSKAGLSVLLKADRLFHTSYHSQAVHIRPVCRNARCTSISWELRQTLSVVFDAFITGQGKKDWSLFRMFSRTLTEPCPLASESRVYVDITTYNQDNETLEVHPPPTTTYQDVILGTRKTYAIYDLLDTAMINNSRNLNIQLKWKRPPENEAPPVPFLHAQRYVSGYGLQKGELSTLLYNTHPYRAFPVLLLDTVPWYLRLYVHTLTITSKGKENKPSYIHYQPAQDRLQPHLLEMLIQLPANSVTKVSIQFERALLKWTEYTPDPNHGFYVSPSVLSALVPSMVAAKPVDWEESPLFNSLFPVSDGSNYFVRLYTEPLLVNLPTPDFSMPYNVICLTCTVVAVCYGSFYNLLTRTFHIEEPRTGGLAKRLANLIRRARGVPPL
Sequence of UniProt Q8IV08 (Q8IV08 whole entry, looked up): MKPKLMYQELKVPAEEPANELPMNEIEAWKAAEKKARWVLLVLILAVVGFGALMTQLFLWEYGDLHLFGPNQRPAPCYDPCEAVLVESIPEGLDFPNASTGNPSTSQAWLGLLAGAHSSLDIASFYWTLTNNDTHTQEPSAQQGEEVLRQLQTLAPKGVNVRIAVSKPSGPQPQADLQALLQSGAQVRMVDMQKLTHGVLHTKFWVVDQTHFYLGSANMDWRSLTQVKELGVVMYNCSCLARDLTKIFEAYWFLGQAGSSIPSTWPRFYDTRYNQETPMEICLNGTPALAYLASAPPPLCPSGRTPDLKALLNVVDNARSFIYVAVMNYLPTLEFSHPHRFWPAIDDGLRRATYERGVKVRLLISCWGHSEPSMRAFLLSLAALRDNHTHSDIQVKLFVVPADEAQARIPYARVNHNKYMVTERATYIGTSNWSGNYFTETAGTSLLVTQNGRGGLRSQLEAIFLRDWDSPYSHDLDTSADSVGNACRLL
Sequence of UniProt Q9UBV8 (Q9UBV8 whole entry, looked up): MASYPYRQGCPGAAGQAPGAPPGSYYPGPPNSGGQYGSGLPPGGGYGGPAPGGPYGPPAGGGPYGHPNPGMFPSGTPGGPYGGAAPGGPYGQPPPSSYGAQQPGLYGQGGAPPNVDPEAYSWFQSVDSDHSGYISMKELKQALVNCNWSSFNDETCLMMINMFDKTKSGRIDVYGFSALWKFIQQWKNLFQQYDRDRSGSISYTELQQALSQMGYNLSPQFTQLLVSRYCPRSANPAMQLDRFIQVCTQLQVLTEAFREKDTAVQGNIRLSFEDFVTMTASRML
Sequence of UniProt Q8WXF1 (Q8WXF1 whole entry, looked up): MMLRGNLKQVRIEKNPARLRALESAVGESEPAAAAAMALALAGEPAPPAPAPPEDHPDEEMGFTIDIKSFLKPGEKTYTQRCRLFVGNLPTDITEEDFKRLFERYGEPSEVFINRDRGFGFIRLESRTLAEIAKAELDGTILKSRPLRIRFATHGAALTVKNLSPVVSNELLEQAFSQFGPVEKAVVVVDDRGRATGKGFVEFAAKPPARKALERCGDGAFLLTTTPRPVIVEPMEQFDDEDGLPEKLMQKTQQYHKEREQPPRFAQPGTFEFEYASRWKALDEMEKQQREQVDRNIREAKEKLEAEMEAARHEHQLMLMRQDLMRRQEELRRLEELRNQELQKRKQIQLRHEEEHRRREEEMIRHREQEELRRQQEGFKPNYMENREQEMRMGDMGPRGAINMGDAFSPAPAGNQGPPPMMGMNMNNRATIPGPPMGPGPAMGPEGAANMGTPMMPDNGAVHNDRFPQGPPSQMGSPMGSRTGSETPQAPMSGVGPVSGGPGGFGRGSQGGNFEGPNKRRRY
Sequence of UniProt Q8WUM4 (Q8WUM4 whole entry, looked up): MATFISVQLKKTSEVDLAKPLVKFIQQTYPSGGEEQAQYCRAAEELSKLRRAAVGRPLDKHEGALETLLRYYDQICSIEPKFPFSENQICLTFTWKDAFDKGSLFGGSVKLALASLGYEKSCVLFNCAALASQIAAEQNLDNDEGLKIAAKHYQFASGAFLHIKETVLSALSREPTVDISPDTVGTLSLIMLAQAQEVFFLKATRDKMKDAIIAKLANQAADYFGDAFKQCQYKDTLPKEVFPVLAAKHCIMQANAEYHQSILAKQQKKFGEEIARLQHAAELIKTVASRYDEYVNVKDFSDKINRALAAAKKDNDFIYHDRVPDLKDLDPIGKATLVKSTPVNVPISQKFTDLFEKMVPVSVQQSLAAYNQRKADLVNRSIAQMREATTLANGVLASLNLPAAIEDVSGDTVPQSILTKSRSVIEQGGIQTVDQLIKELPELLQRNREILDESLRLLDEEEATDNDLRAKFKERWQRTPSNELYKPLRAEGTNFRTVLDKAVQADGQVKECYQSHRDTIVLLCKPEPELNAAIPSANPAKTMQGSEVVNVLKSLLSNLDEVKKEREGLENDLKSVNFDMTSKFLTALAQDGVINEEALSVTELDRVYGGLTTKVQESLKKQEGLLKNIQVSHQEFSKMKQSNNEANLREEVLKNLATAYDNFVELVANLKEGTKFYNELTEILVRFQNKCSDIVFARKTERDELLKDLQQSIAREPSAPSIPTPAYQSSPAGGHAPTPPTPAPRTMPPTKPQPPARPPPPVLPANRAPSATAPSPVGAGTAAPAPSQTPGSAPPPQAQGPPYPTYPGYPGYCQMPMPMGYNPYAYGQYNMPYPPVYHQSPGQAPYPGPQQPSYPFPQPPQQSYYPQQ
Sequence of UniProt P27986 (P27986 whole entry, looked up): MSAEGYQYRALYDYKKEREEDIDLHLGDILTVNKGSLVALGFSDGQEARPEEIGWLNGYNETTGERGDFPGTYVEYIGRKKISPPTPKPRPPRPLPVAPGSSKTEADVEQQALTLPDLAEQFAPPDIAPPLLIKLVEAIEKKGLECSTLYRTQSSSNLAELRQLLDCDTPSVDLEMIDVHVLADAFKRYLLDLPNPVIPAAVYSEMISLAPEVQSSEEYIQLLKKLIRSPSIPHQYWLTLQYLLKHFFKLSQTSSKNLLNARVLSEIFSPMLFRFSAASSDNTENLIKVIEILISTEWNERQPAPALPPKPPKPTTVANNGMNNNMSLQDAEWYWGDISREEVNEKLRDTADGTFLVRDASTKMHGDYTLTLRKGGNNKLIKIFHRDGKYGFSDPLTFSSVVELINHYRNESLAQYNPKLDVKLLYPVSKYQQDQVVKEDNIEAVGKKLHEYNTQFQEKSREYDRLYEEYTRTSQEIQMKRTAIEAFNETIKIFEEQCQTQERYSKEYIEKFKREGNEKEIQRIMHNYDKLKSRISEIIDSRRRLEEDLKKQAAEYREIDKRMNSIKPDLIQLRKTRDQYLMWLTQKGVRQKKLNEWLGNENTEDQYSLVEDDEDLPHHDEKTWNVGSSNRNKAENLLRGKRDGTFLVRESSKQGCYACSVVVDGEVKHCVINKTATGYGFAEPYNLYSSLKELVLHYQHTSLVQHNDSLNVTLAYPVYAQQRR
Sequence of UniProt P05423 (P05423 whole entry, looked up): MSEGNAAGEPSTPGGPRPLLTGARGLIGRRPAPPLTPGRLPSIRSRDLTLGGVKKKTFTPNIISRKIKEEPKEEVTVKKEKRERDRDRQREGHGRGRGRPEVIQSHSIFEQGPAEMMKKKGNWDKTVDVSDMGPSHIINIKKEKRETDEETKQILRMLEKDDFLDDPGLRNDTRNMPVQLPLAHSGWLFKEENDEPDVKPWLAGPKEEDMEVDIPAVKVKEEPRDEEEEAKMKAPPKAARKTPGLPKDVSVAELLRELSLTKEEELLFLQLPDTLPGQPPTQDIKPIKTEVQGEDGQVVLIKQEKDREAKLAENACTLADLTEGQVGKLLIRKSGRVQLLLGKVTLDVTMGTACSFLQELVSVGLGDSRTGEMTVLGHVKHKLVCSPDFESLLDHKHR
Sequence of UniProt Q04759 (Q04759 whole entry, looked up): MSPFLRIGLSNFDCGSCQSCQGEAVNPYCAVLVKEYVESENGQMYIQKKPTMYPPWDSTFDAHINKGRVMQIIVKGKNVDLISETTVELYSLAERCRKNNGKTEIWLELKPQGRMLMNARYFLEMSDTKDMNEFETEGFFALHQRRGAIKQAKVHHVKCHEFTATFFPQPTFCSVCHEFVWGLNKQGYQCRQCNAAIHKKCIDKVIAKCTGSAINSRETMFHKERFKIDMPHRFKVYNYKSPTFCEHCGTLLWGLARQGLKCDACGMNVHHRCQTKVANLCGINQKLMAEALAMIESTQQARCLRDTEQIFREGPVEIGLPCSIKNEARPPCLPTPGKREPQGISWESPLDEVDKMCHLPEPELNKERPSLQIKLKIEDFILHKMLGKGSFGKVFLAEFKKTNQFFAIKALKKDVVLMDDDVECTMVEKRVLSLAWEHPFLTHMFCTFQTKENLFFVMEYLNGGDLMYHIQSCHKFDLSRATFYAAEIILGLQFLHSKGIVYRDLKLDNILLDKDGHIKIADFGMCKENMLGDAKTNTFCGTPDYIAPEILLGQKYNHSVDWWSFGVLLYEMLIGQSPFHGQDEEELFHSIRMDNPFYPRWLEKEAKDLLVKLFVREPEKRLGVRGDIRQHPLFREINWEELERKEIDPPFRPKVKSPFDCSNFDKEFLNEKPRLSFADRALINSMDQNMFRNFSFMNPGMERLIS
Sequence of UniProt Q8NBL1 (Q8NBL1 whole entry, looked up): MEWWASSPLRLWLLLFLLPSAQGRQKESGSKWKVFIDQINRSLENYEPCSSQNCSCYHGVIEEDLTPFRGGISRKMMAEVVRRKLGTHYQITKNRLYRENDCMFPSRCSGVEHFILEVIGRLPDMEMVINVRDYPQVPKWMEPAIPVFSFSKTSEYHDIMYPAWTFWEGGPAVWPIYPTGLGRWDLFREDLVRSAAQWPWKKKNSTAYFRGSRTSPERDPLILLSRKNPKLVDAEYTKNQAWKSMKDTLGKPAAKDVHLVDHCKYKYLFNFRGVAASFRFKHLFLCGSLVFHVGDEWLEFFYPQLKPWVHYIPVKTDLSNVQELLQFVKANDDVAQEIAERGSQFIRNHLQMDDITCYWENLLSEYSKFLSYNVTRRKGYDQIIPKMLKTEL

Target	log2 fold change [1]	log2 fold change [2]	log2 fold change [3]	log2 fold change [4]	log2 fold change [5]	log2 fold change [6]	log2 fold change [7]	log2 fold change [8]	log2 fold change [9]	log2 fold change [10]
PSPC1 (UniProt Q8WXF1)	-0.024	0.014	-0.036	0.043	-0.008	0.004	-0.101	-0.141	-0.033	-0.061
PELP1 (UniProt Q8IZL8)	0.082	0.044	-0.035	0.008	-0.032	-0.008	0.007	-0.053	-0.041	0.08
PNN (UniProt Q9H307)	0.007	-0.001	0.032	0.024	0.025	0.085	-0.107	-0.11		
POLR2K (UniProt P53803)	-0.081	0.021	-0.037	0.127	-0.017	0.097	-0.1	-0.105	0.005	0.022
PCNT (UniProt O95613)	0.284	-0.138	-0.095	-0.099	0.15	-0.023	-0.079	-0.097	0.065	-0.021
POP1 (UniProt Q99575)	-0.01	0.028	-0.015	0.029	-0.011	0.022	0.017	-0.016	0	-0.01
PEF1 (UniProt Q9UBV8)	-0.053	0.108	0.079	-0.029	0.134	-0.064	0.109	0.035	-0.008	-0.069
PSMC6 (UniProt P62333)	-0.06	-0.074	-0.006	0.011	-0.031	-0.037	0.015	0.014	0.034	-0.008
PLSCR1 (UniProt O15162)	-0.023	0.03	0.089	0.077	-0.004	0.022	0.061	-0.04	-0.008	0.05
PGM3 isoform 4 (UniProt O95394)	0.001	0.094	0.045	0.103	0.092	0.001	0.042	0.064	-0.005	-0.053
POLR2D (UniProt O15514)	-0.153	-0.048	0.138	0.204	0.06	0.087	-0.049	-0.011	0.058	0.064
PIGT (UniProt Q969N2)	-0.045	0.037	0.002	0.034	0.009	-0.001	0.011	0.018	-0.006	-0.003
PIK3R1 (UniProt P27986)	0.01	0.033	0.025	0.048	0.036	0.14	-0.022	-0.027	-0.024	0.05
PAK4 (UniProt O96013)	0.155	-0.066	0.017	-0.04	0.015	0.048	-0.068	-0.013	0.062	-0.03
PUF60 (UniProt Q9UHX1)	-0.011	0.172	-0.005	0.014	-0.071	-0.026	0.013	0.02	-0.072	-0.141
POLR3D (UniProt P05423)	0.068	-0.665 (active)	-0.087	-0.031	-0.733 (active)	-0.022	0.076	-0.004	-0.005	0.372
PRKCQ (UniProt Q04759)	0.036	0.047	0.024	0.03	0.093	0.012	0.012	-0.008	-0.007	-0.061
PEA15 isoform 2 (UniProt Q15121)	0.001	0.042	0.056	0.026	-0.014	0.055	-0.006	0.072	0.016	-0.064
PITRM1 isoform 2 (UniProt Q5JRX3)	-0.004	-0.008	0.012	0.005	0.118	0.007	0.041	0.03	0.023	0.153
PLBD1 (UniProt Q6P4A8)	0.05	-0.008	0.024	0.037	0.09	0.024	0.036	-0.01	0.037	0.009
PSMD13 (UniProt Q9UNM6)	-0.091	-0.026	-0.076	0.002	-0.02	0.013	-0.002	0.044	-0.008	-0.069
PLD3 (UniProt Q8IV08)	-0.012	0.029	0.054	0.023	0.04	0.024	-0.061	0.006	0.001	0.048
PSMC4 (UniProt P43686)	-0.05	-0.092	-0.052	-0.004	-0.023	-0.032	-0.011	0.006	0.04	-0.041
PDCD6IP (UniProt Q8WUM4)	0.162	0.167	0.045	-0.044	0.122	0.014	0.031	0.043	-0.095	-0.122
PRIM1 (UniProt P49642)	0.005	0.011	-0.044	0.049	-0.005	0.027	-0.09	0.061	-0.033	-0.074
POGLUT1 (UniProt Q8NBL1)	0.006	-0.046	-0.041	-0.004	0.055	0.026	0.167	-0.013	-0.007	-0.041
PATL1 (UniProt Q86TB9)	0.044	0.13	-0.021	0.048	0.01	-0.233	-0.075	0.029	-0.071	-0.052
